Assay outcomes from PubChem BioAssay.
An excerpt weighted towards active compounds, which were near 18% of everything screened.
DT40 TDP1 no CPT: qHTS for Inhibitors of human tyrosyl-DNA phosphodiesterase 1 (TDP1): qHTS in cells in absence of CPT; DT40 Tdp1-/- hTDP1 cells, no CPT, ATP luminescence, 48 h; Potency, µM (titrated, usually from 46.2 µM), hits mostly inhibitors; 420,000 compounds, 15% hits; AID 686978, 2013; further: nearly all actives have a fitted effect of over 55% in size
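Cells were dispensed at 400 per well, compounds added by pin tool, plates incubated ≥48 hr at 37 °C, then CellTiter-Glo added for 30 min at room temperature before luminescence reading. Line: DT40 Tdp1-/- complemented with hTDP1; camptothecin omitted.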
HepG2 viability: qHTS for Inhibitors of TGF-b: Cytotox Counterscreen. HepG2 CAGA-GFP viability, ATP luminescence, 18 h. Potency, µM (doses to about 46.1 µM), actives largely listed as cytotoxic. 410,000 compounds, 0.76% hits
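HepG2 CAGA-GFP cells (1000/well, DMEM with 1% FBS) received compound, then TGF-beta at 500 pg/mL final, and were incubated 18 hours at 37 degrees C. Viability was read by CellTiter-Glo luminescence. Media-only wells were set as complete cell-killing and DMSO as no toxicity.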
IL-1B inflam inh: qHTS for Inhibitors of Inflammasome Signaling: IL-1-beta AlphaLISA Primary Screen; THP-1 LPS/ATP IL-1B secretion, AlphaLISA, 16 h; hits give low values; 360,000 compounds, 4.7% hits; AID 743279, 2014; activity change, % at 57.5 µM; in the data active means activity change below about -50%; inconclusive means mostly about -30% to -49%
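THP-1 cells pretreated 1 hr with compounds (up to 57.5 uM final), then stimulated with LPS (250 ng/mL final) plus ATP (1.25 mM final); secreted IL-1B measured by AlphaLISA after 16 hr, decreased signal indicating inhibition.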
DT40 TDP1 CPT: qHTS for Inhibitors of human tyrosyl-DNA phosphodiesterase 1 (TDP1): qHTS in cells in presence of CPT | 420,000 compounds, 12% hits | AID 686979, 2013 | chicken DT40 Tdp1-/-;hTDP1 cells + 20 nM CPT, ATP luminescence, 48 h | Potency, µM (doses to about 46.2 µM), hits mostly inhibitors; further: nearly all actives have a fitted effect of over 55% in size
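Cell growth measured by CellTiter-Glo luminescence after a minimum 48 h, 37 C compound exposure with 20 nM CPT in Tdp1-knockout DT40 cells stably expressing hTDP1, seeded 400/well; qHTS titration format.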
TDP1 inh: qHTS Assay for Inhibitors of Tyrosyl-DNA Phosphodiesterase (TDP1) | Potency, µM (highest dose often 130 µM), actives largely listed as inhibitors | AID 485290, 2010 | 350,000 compounds, 0.28% hits | Tyrosyl-DNA phosphodiesterase 1 (Homo sapiens), Q9NUW8 | recombinant TDP1, AlphaScreen DNA substrate cleavage; further: nearly all actives have a fitted effect of over 40% in size
Target sequence (Q9NUW8 whole entry, looked up): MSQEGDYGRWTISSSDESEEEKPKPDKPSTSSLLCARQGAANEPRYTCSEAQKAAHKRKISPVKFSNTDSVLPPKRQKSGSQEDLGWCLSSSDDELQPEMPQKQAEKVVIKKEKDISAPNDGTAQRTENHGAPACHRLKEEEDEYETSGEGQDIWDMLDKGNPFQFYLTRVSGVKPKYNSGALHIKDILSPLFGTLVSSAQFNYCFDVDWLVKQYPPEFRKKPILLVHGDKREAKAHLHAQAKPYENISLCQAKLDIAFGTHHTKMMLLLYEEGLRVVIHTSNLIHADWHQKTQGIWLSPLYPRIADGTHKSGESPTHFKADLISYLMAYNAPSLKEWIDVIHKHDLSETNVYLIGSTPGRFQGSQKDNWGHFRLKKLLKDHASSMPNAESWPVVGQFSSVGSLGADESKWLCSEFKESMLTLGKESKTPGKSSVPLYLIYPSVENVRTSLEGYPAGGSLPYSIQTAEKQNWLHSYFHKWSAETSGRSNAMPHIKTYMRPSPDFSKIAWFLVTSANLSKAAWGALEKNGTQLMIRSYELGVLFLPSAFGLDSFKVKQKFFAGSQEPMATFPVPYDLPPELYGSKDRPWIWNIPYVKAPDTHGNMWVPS
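E. coli-derived human Tdp1, 1 nM final. Cpd preinc 15 min RT; substrate 15 nM final, 5 min RT; AS bead mix 10 ug/ml final, 10 min RT. Signal loss = tyrosine-FITC cleavage. No-enzyme wells = max signal.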
TGFb inhibitor: qHTS for Inhibitors of TGF-b; HepG2 CAGA-GFP TGF-b/SMAD3 reporter, GFP fluorescence, 18 h; TGF-beta stimulated, 500 pg/mL final; Potency, µM (highest dose often 46.1 µM), most hits filed as inhibitors; 410,000 compounds, 1.2% hits; further: nearly all actives have a fitted effect of over 65% in size
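HEPG2 CAGA-GFP cells (1000/well, DMEM with 1% FBS) were pre-incubated 2 h at 37 degrees C, given compound by pin tool, then stimulated with TGF-beta at 500 pg/mL final for 18 h before per-cell GFP fluorescence imaging.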
Numbers stand for hits; 0 = inactive; ? = inconclusive; - = not tested or not shown; [ ] = remark or other dose. Unless noted, the call rests on the fitted dose curve; in most records, active means well fitted curve in the direction sought with a large enough effect; inconclusive means small, poorly fitted or top-dose-only effect, or another doubt; inactive means no such curve, though single readings can be large; an effect the other way counts as inactive or inconclusive.

SMILES	DT40 TDP1 no CPT	HepG2 viability	IL-1B inflam inh	DT40 TDP1 CPT	TDP1 inh	TGFb inhibitor
CC1=CC(C)(C)NC(=S)N1c1cccc2ccccc12	26µM	0	0	?	0	0
Cc1ccccc1N1C(=O)C(Cl)=C(N2CCCCCC2)C1=O	?	0	0	29.1µM	0	0
CCCC(=O)NC(C)c1nc2ccccc2[nH]1 (stereo not given)	0	0	0	0	0	0
Cc1ccc(OCc2nc(C#N)c(NCc3ccc4c(c3)OCO4)o2)cc1	?	0	-64	?	0	0
COc1ccc(-c2nn(C)c3sc(C(=O)N4CCN(c5cc(Cl)ccc5C)CC4)cc23)cc1OC	18.4µM	0	-	14.6µM	0	?
OC(COc1cccc2ccccc12)CN1CCN(c2ccc(Cl)cc2)CC1 (stereo not given)	23µM	0	0	?	0	16µM
CC1CCN(S(=O)(=O)c2ccc3c(c2)N(CC(=O)NCC(C)c2ccccc2)C(=O)CO3)CC1 (stereo not given)	-	0	-	-	0	0
COc1cc2[nH]c(=O)c(C(=O)NCc3ccccc3Cl)c(O)c2cc1OC	18µM	0	0	15µM	0	0
Cc1ccnc(SCC(=O)N2CCc3ccccc32)n1	0	0	0	0	-	0
COc1ccccc1S(=O)(=O)n1cc(Cc2ccccc2)c(N)n1	0	0	0	0	0	0
O=C(NCC(O)c1ccccc1)c1ccc(Cl)c(S(=O)(=O)N2CCCC2)c1 (stereo not given)	?	0	0	0	0	0
Cc1cc(-c2csc(NC(=O)c3ccc(=O)n(C)n3)n2)c(C)n1CC1CCCO1 (stereo not given)	0	0	?	0	50.1µM	0
Cc1ccc(-n2c(=O)c3c(C)c(C)sc3n(CC(=O)NCc3ccccc3)c2=O)cc1C	0	0	-	0	0	0
COc1ccccc1C(OC(=O)c1cccs1)C(=O)NCc1ccco1 (stereo not given)	?	0	0	18.4µM	0	0
O=C(CSc1nnc(COc2ccccc2)o1)Nc1cc(C(F)(F)F)ccc1Cl	0	0	-	0	-	0
O=C(c1cccn2c(=O)c3cc4ccccc4cc3nc12)N1CCN(c2ccccc2)CC1	-	-	-	-	0	-
CCn1cc2c(n1)-c1c(oc(C(=O)Nc3ccc(Br)cc3F)c1C)CC2	20.6µM	0	-	?	0	0
CCCCC(=O)N1C/C=C\[C@H](c2ccc(OC)cc2)N(Cc2ccc(F)cc2)C(=O)[C@@H]1C	16µM	0	0	?	-	0
CCC(Sc1nnc2c(n1)[nH]c1ccccc12)C(=O)Nc1ccccc1OC (stereo not given)	21µM	0	-	?	-	?
Cc1ccccc1C(=O)NCCc1csc(-c2ccc(C(F)(F)F)cc2)n1	?	0	-	?	0	0
CCCCCC=CCC=CCCCCCCCC(=O)OCC	0	-	-	0	-	-
CNC(=O)C1CCC(Cn2c(=O)[nH]c3ccsc3c2=O)CC1 (stereo not given)	0	0	-	0	0	0
COc1ccc2c(c1)[C@]1(C[C@H](O)CO1)C(=O)N2C	0	-	0	0	-	-
N[C@@H](Cc1ccc(O)cc1)C(=O)NO	0	-	-	0	-	-
Cc1ccc(C(=O)Nc2nc3c(s2)CCCC3)o1	?	0	0	23µM	0	?
SMILES	DT40 TDP1 no CPT	HepG2 viability	IL-1B inflam inh	DT40 TDP1 CPT	TDP1 inh	TGFb inhibitor
O=c1c2ccccc2nnn1CSc1ccccc1F	?	0	0	?	0	?
Cc1ccc(CSC(Nc2ccc(F)cc2)=C(C#N)C#N)cc1	3.3µM	0	-57	3.7µM	0	7.1µM
CC(C)(C)OC(=O)C[C@@H]1C/C=C\C[C@H](CC(=O)N[C@H](CO)Cc2ccccc2)C(=O)N[C@@H](Cc2c[nH]c3ccccc23)COC1=O	?	0	0	26µM	0	0
CCc1cc2cc(C(=O)Nc3ccc(F)cc3)sc2s1	0	0	0	0	0	0
CCN(CC)C(=O)C1CCC(CNS(=O)(=O)c2cccc3nsnc23)CC1 (stereo not given)	0	0	0	0	0	0
COCCNc1nc(Oc2ccccc2)c2sccc2n1	23.1µM	0	0	29.1µM	-	0
CCCCNC(=O)C[C@@H]1C[C@@]2(C(=O)OC)CCCCC=C2N(CCC2=CCCCC2)C1=O	18µM	-	?	?	-	-
CC(C)(C)OC(=O)CC[C@@H](C(=O)N1CCN(C(=O)OC(C)(C)C)CC1)n1cc(C(CO)NC(=O)OC(C)(C)C)nn1 (stereo not given in full)	0	0	0	0	0	0
CCCNC(=O)c1cc(C2CCCCN2C(=O)c2cc(OC)c(C)c(OC)c2)on1 (stereo not given)	?	0	0	21µM	-	0
O=C(CCc1ccccc1)NNC(=O)c1cc(Cl)ccc1O	23µM	0	0	?	-	0
COc1cc(NC(=S)NCc2cccs2)cc(OC)c1	?	0	0	?	0	?
COc1ccc(Nc2cc(C(=O)NCc3ccco3)c3ccccc3n2)c(OC)c1	23µM	0	0	?	0	0
COc1cc(OC)c(NC(=O)CN(C)S(=O)(=O)c2ccc3[nH]c(=O)oc3c2)cc1Cl	0	0	0	0	0	0
CC(C)N(Cc1nc(-c2ccccc2)no1)C(=O)c1ccc(Br)o1	16µM	0	0	0	0	0
CCOc1ccc(-c2nnc(SCC(=O)c3ccccc3)n2-c2ccccc2)cc1	6.5µM	0	-	?	0	?
COc1cccc(C2=CC(c3ccccc3O)NC(C)(C)N2)c1 (stereo not given)	15.8µM	0	-	12.6µM	0	0
CSCCC(NC(=O)c1ccccc1Cl)C(=O)NNC(=O)c1ccccc1O (stereo not given)	?	0	0	?	0	0
